Results filed as inconclusive are left out. Where a call stands in place of a potency, no number is given. The source made the active and inactive calls. The call rests on the fitted dose curve; in most records, active means well fitted inhibition curve with a large enough effect; inconclusive means small, poorly fitted or top-dose-only effect; inactive means flat fitted curve, though single readings scatter.

The values that follow come from PubChem BioAssay (NCATS).

The nature of this experiment: Primary qHTS for inhibitors of nuclear receptor binding SET domain protein 2 (NSD2) in an isogenic RCH-ACV NSD2 p.E1099K mutant (9B) (AID 1645876). Further: nearly all actives have a fitted effect of over 70% in size. The conditions noted are these: RCH-ACV (leukaemia line) NSD2 E1099K (9B) viability, CellTiter-Glo, 72 h; series mostly up to 44.9 µM.
For the compound `CS(=O)(=O)c1ccc(-c2nnc(/C=C/c3nnc(-c4ccc(C#N)cc4)o3)n2-c2ccccc2Cl)nc1`, the Potency result was “inactive”.
Same read-out and setting: then `C=C1C(O)C(O)C2(CC3C(C)=CCC4C(C)(CO)CCCC34C)OC2C1O` (configuration not stated), with “inactive”.
Same read-out and setting: then `C/C=C/C=C/[C@@H]1O[C@](O)([C@H](CC)C(=O)NC/C=C/C=C(\C)[C@@H](OC)[C@@H](C)C2OC(/C=C/C=C/C=C(\C)C(=O)c3c(O)cc[nH]c3=O)[C@H](O)[C@@H]2O)[C@H](O)[C@H](O)C1(C)C` (some centres not stated), with “inactive”; and `C[S+](CC[C@H](N)C(=O)[O-])C[C@H]1O[C@@H](n2cnc3c(N)ncnc32)[C@H](O)[C@@H]1O` (some centres not stated), with “inactive”; and `COc1cccc2cc3c(c(O[C@@H]4O[C@H](CO[C@@H]5O[C@H](CO)[C@@H](O)[C@H](O)[C@H]5O)[C@@H](O)[C@H](O)[C@H]4O)c12)C(C)OC3=O` (some centres not stated), with “inactive”.
The same measure, in the same setting: then `CC1=C(C)C(=O)OC(C(C)C2CCC3C4CC=C5CC(OC6OC(COC7OC(CO)C(O)C(O)C7O)C(O)C(O)C6O)CC(O)C5(C)C4CCC23C)C1` (configuration not stated), with “inactive”.
On to `C[C@@H]1O[C@@H](O[C@H]2[C@H](O)[C@@H](O[C@@H]3O[C@H](CO)[C@@H](O)[C@H](O[C@@H]4O[C@H](CO)[C@@H](O)[C@H](O)[C@H]4O)[C@H]3O)[C@H](O[C@H]3CC[C@@]4(C)C(=CC[C@@H]5C4CC[C@@]4(C)C5C[C@@H]5OC6(CC[C@@](C)(CO[C@@H]7O[C@H](CO)[C@@H](O)[C@H](O)[C@H]7O)O6)[C@@H](C)[C@@H]54)C3)O[C@@H]2CO)[C@H](O)[C@H](O)[C@H]1O` (some centres not stated), for which the activity change, negative = viability loss is -19.9% [at 9.23 µM] (inactive).
